Hit rate of the full screen: of about 52,000 compounds, about 1,700 (3.3%) were called active. This excerpt belongs to a sample that is enriched for actives. Unmarked numbers belong to inactive results. No stated cut-off is given here; in the data, active means survival mostly below about 52% (no sharp cut-off); inactive means mostly above about 56%.
These compounds were tested on Wild type (assay: growth inhibition of S. aureus wild type versus tarO mutant, primary screen, teichoic acid synthesis inhibitors, RN4220, OD600 (AID 463173)). Conditions: S. aureus RN4220 wild type/DeltatarO growth, OD600, 18 h, hits give low values, screened at 18.75 µg/mL (by protocol).

SMILES	survival
CC(C)CCNC(=O)C(=O)Nc1c2c(nn1-c1ccccc1)CS(=O)(=O)C2	90%
Cc1cccc(NC(=O)CCNS(=O)(=O)c2ccc3c(c2)CCCC(=O)N3)c1C	80%
Cc1ccc(-n2c(SCC(=O)NCc3ccccc3)nc3n[nH]c(C)c3c2=N)cc1Cl	-6% (active)
Cc1ccc(N2CCN(C(=O)c3cn(C)c4ccc(S(=O)(=O)N5CCCC5)cc4c3=O)CC2C)cc1 (stereo unspecified)	134%
CCCCS(=O)(=O)c1oc(-c2cccs2)nc1S(=O)(=O)c1ccccc1	0% (active)
COc1ccc2c(CNCc3cccs3)c(C(=O)O)n(Cc3ccccc3F)c2c1	89%
Cc1ccc(C2=Nc3ccccc3N(CC(=O)Nc3ccccc3F)C(=O)C2)cc1C	83%
CCOCCc1nn2c(=O)cc(COC(=O)c3cccc(C)c3)nc2s1	-6% (active)
CN(CC(=O)Nc1cccc(C#N)c1)S(=O)(=O)c1cc2c(cc1Cl)NC(=O)CO2	129%
COc1cccc(CNC(=O)c2cc3c(s2)-c2ccccc2OC3)c1	65%
Cc1ccc(CNS(=O)(=O)c2c(C(=O)N3CCC(C)CC3)c(C)n(C)c2C)cc1	76%
O=C(CCn1cnc2onc(-c3ccc(F)cc3)c2c1=O)N1CCN(c2ccccc2)CC1	75%
CC(C)=NNC(=O)c1nnn(-c2nonc2N)c1CN1CCOCC1	108%
COc1cccc(N2CC(NC(=O)c3ccco3)CC2=O)c1 (stereo unspecified)	10% (active)
CCOc1ccccc1CNC(=O)CN1C(=O)CCn2nc(-c3cn(C)c4ccccc34)cc21	87%
COc1cccc(Cn2c(=O)cc(C)c3c(C)nn(C)c32)c1	85%
COc1ccc(C(=O)NCC(c2ccco2)S(=O)(=O)c2ccc(F)cc2)cc1 (stereo unspecified)	74%
CCC(=O)N1CCc2cc(Br)cc(S(=O)(=O)N3CCC(C(=O)Nc4cccc(C)c4)CC3)c21	94%
Cc1ccc(-n2ncc(C(=O)NCc3ccc4c(c3)OCO4)c2C2CCN(C(=O)OC(C)(C)C)CC2)cc1C	82%

SMILES	survival
CCCCN(CC)CCNC(=O)c1c(C)oc2ncnc(N3CCOCC3)c12	76%
CCN1CCN(c2cc(C)c3cc(NC(=O)c4cc(Cl)ccc4OC)ccc3n2)CC1	2% (active)
CCc1ccccc1NC(=O)c1ccc(Cn2nc(N3CCN(c4ccccc4)CC3)ccc2=O)o1	70%
Cc1ccc(-c2nc3ccccn3c2Nc2c(C)cccc2C)o1	-20% (active)
Cc1ccc(CNC(=O)CN2C(=O)CCn3nc(-c4ccccc4)cc32)cc1	68%
CN(C)CCCNC(=O)C(=O)NCC(c1ccc2c(c1)OCO2)N1CCOCC1 (stereo unspecified)	124%
COc1ccc(-c2nnc(SCC(=O)Oc3c(C)cccc3C)o2)cc1OC	117%
O=C(c1cnc2cc(-c3ccccc3)nn2c1)c1cc([N+](=O)[O-])ccc1O	19% (active)
Cc1cccc(-c2nc(SCCCOc3ccccc3Cl)n3[nH]c(=O)cc3n2)c1	65%
COc1ccc(OC)c(C2Nc3c(C)cc(C)cc3-c3cc(C)nn32)c1 (stereo unspecified)	-14% (active)
Cc1ccc(OCC(=O)N(Cc2ccc(N(C)C)cc2)CC2CCCO2)cc1C (stereo unspecified)	82%
COc1ccc(-c2noc(CN(C(=O)c3ccccc3Cl)C(C)C)n2)cc1	97%
Cc1ccc(C(=O)Nc2ccc(C(=O)O)cc2)cc1S(=O)(=O)Nc1ccccc1	73%
CCCc1cc(=O)oc2cc(C)c3c(-c4ccccc4)coc3c12	66%
Cc1cccc(-c2nc(S(=O)(=O)c3ccc(Cl)cc3)c(N3CCCCCC3)o2)c1	41%
CC1CCN(S(=O)(=O)c2ccc3nc(N4CCN(c5ccccc5)CC4)ccc3c2)CC1	77%
Cc1ccc(C(c2sc3nc(-c4ccco4)nn3c2O)N2CCC3(CC2)OCCO3)cc1 (stereo unspecified)	70%
O=C(/C=C/c1ccco1)OCCN1CCOCC1	92%
Cc1ccc2oc(=O)n(CCNC(=O)Nc3ccccc3C)c2c1	119%

SMILES	survival
O=C(CSc1nnc(-c2ccc(S(=O)(=O)N3CCCC3)cc2)n1CC1CCCO1)NC1CC1 (stereo unspecified)	108%
Cc1cc(C)cc(C(=O)Nc2cc(C(F)(F)F)ccc2N2CCN(c3ccccc3)CC2)c1	78%
CCOC(=O)c1ccccc1NC(=O)Cn1c(=O)n(Cc2ccccc2)c(=O)c2c(C)c(C)sc21	90%
Cc1ccc(C2C=C(c3ccc(Cl)cc3)Nc3nc(NS(=O)(=O)c4ccccc4)nn32)cc1 (stereo unspecified)	75%
O=C(NCCc1ccc(Cl)cc1)c1ccc2nc(CCc3ccccc3)oc2c1	59%
CN1CCc2c(sc3nc(=S)[nH]c(N)c23)C1	109%
COc1ccc(-c2nc3cc(C(C)C)ccc3o2)cc1NC(=O)c1ccc(C)c(Cl)c1	5% (active)
CCc1nn(CC(=O)NCCc2ccc(OC)c(OC)c2)c(=O)c2cc3occc3n12	147%
COc1ccc(CCNS(=O)(=O)c2cc(-c3onc(C)c3C)ccc2OC)cc1OC	-3% (active)
CCOc1ccc(C(=O)N2CCCCC2CCN2CCOCC2)cc1 (stereo unspecified)	88%
O=C(NCC(c1ccco1)S(=O)(=O)c1cccs1)c1ccc(C(F)(F)F)cc1 (stereo unspecified)	83%
CCc1ccc(NC(=O)CC2C(=O)N(c3ccc(Cl)cc3)C(=O)N2Cc2cccs2)cc1 (stereo unspecified)	47%
COc1ccc(CC(=O)Nc2sc3c(c2C(=O)Nc2cccc(C)c2)CCCCC3)cc1	63%
CCn1cc(C(=O)O)c(=O)c2cc(F)c(N3CCN(C(=O)c4ccccc4F)CC3)cc21	54%
Cc1ccc(-c2nc(CS(=O)CC(=O)N3CCN(c4ccccc4)CC3)c(C)o2)cc1 (stereo unspecified)	88%
COC(=O)c1ccc(NC(=O)CN2CCCN(Cc3ccc(Cl)cc3)S2(=O)=O)cc1	110%
O=C(CSc1nc(-c2cccs2)nc2cc(=O)[nH]n12)Nc1cccc(C(F)(F)F)c1	128%
CCOc1ccc(Cn2c(CNS(=O)(=O)c3ccc([N+](=O)[O-])cc3)nc3cccnc32)cc1	87%
